Shown are actives, neighbours in structure and some others; about 4.2% of the full set was active somewhere.
V-ATPase pHluor – alters yeast V-ATPase proton transport; S. cerevisiae, pHLuorin cytosolic pH fluorescence; response, % at 10 µM; 0.37% of 350,000 active; AID 504577; in the data active means response mostly above about 7.3%, no sharp cut-off; inactive means mostly below about 5.4%; further: actives read high
tim10-1 inh – growth inhibitors of tim10-1 mutant yeast; S. cerevisiae tim10-1 ts strain growth, BacTiter-Glo, 24 h; inhibition, % at 20 µM; 2.2% of 330,000 active; AID 463190;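 active means inhibition of at least 40%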;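 further: mutant grown at 25 °C; 0% = DMSO wells with yeast and 100% = wells holding no yeast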
NLRP3 yeast inh – NALP3 inhibition in yeast; inhibition, % at 10 µM; AID 2825; 0.39% of 330,000 active; Yeast reconstituted NLRP3/ASC/caspase-1, beta-gal luminescence, 24 h;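 active means inhibition of 50% or more; inactive means inhibition below 50%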;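 further: plate controls were induced DMSO wells for no effect and uninduced yeast grown without galactose for full effect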
tim23-1 inh – growth inhibitors of tim23-1 mutant yeast | 1.3% of 330,000 active | AID 463212 | S. cerevisiae tim23-1 growth, BacTiter-Glo luminescence, 24 h | inhibition, % at 20 µM;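 active means growth inhibition of the mutant yeast at or above 50%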;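 further: temperature-sensitive mutant grown at 25 °C; plate controls were DMSO-treated mutant yeast for no effect and medium wells lacking yeast for full effect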
NALP1 inh – NALP1 inhibition; S. cerevisiae NALP1/ASC/caspase-1 growth, X-gal OD620, 72 h; inhibition, % at 10 µM; 0.61% of 280,000 active; AID 2071; in the data active means inhibition mostly above about 24%, no sharp cut-off; inactive means mostly below about 32%
TIM10 inh – growth inhibitors of TIM10 yeast strain | S. cerevisiae TIM10 strain growth, BacTiter-Glo luminescence, 24 h | inhibition, % at 10 µM | 1.4% of 330,000 active;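 active means inhibition of 40% or more at the single tested concentration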;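 further: wild-type TIM10 isogenic control strain grown at permissive 25 °C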
VATPase regulator – modulates yeast V-ATPase proton transport; AID 602197; S. cerevisiae pHLuorin cytosolic pH; response, % at 10 µM; 2% of 980 active; shares compounds with V-ATPase pHluor; in the data active means response above about 24%;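 further: plate controls were vehicle wells for no effect and positive control wells for full effect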
* marks the source's active call; other numbers are inactive results.

Screening COC(=O)C1=C(C(=O)OC)C(c2cc(Br)ccc2O)c2sc(=O)[nH]c2S1 (configuration not stated) returned V-ATPase pHluor -2 and NALP1 inh 19.
Screening CCOC(=O)NC(Nc1ccc(S(N)(=O)=O)cc1)(C(=O)OCC)C(F)(F)F (configuration not stated) returned V-ATPase pHluor 13*, tim10-1 inh -12, NLRP3 yeast inh 15, tim23-1 inh 4, NALP1 inh 7, TIM10 inh -4 and VATPase regulator 2.
Cc1ccc(S(=O)(=O)N2C[C@@H]3[C@H]4CC[C@H](C4)[C@@H]3[C@@H](C)[C@H]2c2ccn(Cc3ccccc3)c2)cc1 was read as V-ATPase pHluor 0, tim10-1 inh 21, tim23-1 inh 37 and TIM10 inh 0.
`CC(C)(C)OC(=O)N[C@@H](Cc1ccccc1)C(=O)N[C@@H](CO)[C@H](O)[C@@H]1C[C@@H]1C(=O)NC1CC1` gave V-ATPase pHluor 11*, tim10-1 inh -10, NLRP3 yeast inh 8, tim23-1 inh -9, NALP1 inh 23, TIM10 inh -6 and VATPase regulator -1.
Screening O=C(NCCCN1CCN(CCCNC(=O)c2ccc(F)cc2)CC1)c1ccc(F)cc1 returned V-ATPase pHluor -1, tim10-1 inh -4, NLRP3 yeast inh 6, tim23-1 inh -13, NALP1 inh 34, TIM10 inh 1 and VATPase regulator 1.
For CCc1ccc(Cn2nnc(C(=O)Nc3ccc(OC)cc3OC)c2N)cc1 the results were V-ATPase pHluor 12*, tim10-1 inh 16, NLRP3 yeast inh 4, tim23-1 inh 15, NALP1 inh 45*, TIM10 inh 4 and VATPase regulator 4.
`Cc1cc2c(c(=O)n1Cc1cccnc1)C(c1ccc(F)cc1)C(C#N)=C(N)O2` (configuration not stated) gave V-ATPase pHluor 12*, tim10-1 inh -18, NLRP3 yeast inh -4, tim23-1 inh -11, NALP1 inh 4, TIM10 inh 3 and VATPase regulator -4.
C#CCCc1ccccc1/C=[N+](/C)[O-] was read as V-ATPase pHluor 5, tim10-1 inh 16, NLRP3 yeast inh 16, tim23-1 inh 3 and TIM10 inh 12.
Screening Cc1ccc(/C=N/NC(=O)c2nnn(-c3nonc3N)c2CSc2ccccc2)s1 returned V-ATPase pHluor 8.1*, tim10-1 inh 6, NLRP3 yeast inh -7, tim23-1 inh 3, NALP1 inh 18, TIM10 inh 2 and VATPase regulator -3.
`CC(C)(C)OC(=O)N[C@@H](Cc1ccccc1)c1nnc(SCC(=O)O)o1` gave V-ATPase pHluor -5, tim10-1 inh 0, NLRP3 yeast inh 0, tim23-1 inh 12, NALP1 inh -24 and TIM10 inh -1.
CCN(CC(=O)Nc1ccc(NC(C)=O)cc1)C(=O)c1cc(C)on1 was read as V-ATPase pHluor 10*, tim10-1 inh -17, NLRP3 yeast inh 7, tim23-1 inh -39, TIM10 inh -21 and VATPase regulator 1.
Screening CC1CC(C)CN(C(=O)COC(=O)Cc2ccc(Cl)cc2)C1 (configuration not stated) returned V-ATPase pHluor -1, tim10-1 inh 19, NLRP3 yeast inh 5, tim23-1 inh 23, NALP1 inh 13 and TIM10 inh -2.
O=C(CSc1nnc(-c2ccccc2)o1)N1CCCCC1 was read as V-ATPase pHluor 1, tim10-1 inh -6, NLRP3 yeast inh 27, tim23-1 inh 7, NALP1 inh 15, TIM10 inh 6 and VATPase regulator -12.
Screening Cc1cc(S(=O)(=O)NCc2ccccc2)ccc1OCC(=O)Nc1cccc([N+](=O)[O-])c1 returned V-ATPase pHluor -2, tim10-1 inh -1, NLRP3 yeast inh -4, tim23-1 inh -9, NALP1 inh 11 and TIM10 inh 7.
Screening COc1ccc(C(=S)N2CCN(C)CC2)cc1Br returned V-ATPase pHluor 8.0*, tim10-1 inh -10, NLRP3 yeast inh 5, tim23-1 inh 4, NALP1 inh 14, TIM10 inh -16 and VATPase regulator -1.
For CC(=O)Nc1ccc(S(=O)(=O)N[C@@H](C)C(=O)Nc2ccc(N3CCOCC3)cc2)cc1 the results were V-ATPase pHluor -9, tim10-1 inh -26, NLRP3 yeast inh -6, tim23-1 inh -6, NALP1 inh 20 and TIM10 inh -2.
`O=C(NCc1ccco1)C(=O)NCC(c1ccco1)N1CCOCC1` (configuration not stated) gave V-ATPase pHluor 19*, tim10-1 inh -6, NLRP3 yeast inh 9, tim23-1 inh 19, NALP1 inh -21, TIM10 inh -2 and VATPase regulator -4.
COc1ccc(C(=O)CN2C(=O)c3ccccc3C2=O)cc1 was read as V-ATPase pHluor -1, tim10-1 inh 3, NLRP3 yeast inh 7, tim23-1 inh 8, NALP1 inh 2 and TIM10 inh 2.
For NS(=O)(=O)c1cccc(NC(=O)c2cccs2)c1 the results were V-ATPase pHluor 3, tim10-1 inh -1, NLRP3 yeast inh 6, tim23-1 inh 8 and TIM10 inh -2.
`Cc1cc(C(=O)OCC(=O)Nc2sc3c(c2C#N)CCC(C)C3)c2ccccc2n1` (configuration not stated) gave V-ATPase pHluor 13*, tim10-1 inh 27, NLRP3 yeast inh 16, tim23-1 inh 5, NALP1 inh 24, TIM10 inh 21 and VATPase regulator -3.
`Cc1cccc(CCNC(=O)CC2C(=O)NCCN2Cc2ccccc2C)n1` (configuration not stated) gave V-ATPase pHluor 1, tim10-1 inh 5, NLRP3 yeast inh 6, tim23-1 inh 9, NALP1 inh -5 and TIM10 inh 14.
Cc1sc(-c2ccccn2)nc1OC(=O)c1ccc(F)cc1F was read as V-ATPase pHluor 11*, NALP1 inh 9 and VATPase regulator 1.
Screening Cc1ccc(S(=O)(=O)n2cnc(C)c2)cc1 returned V-ATPase pHluor 13*, tim10-1 inh 14, NLRP3 yeast inh 8, tim23-1 inh 12, NALP1 inh 19, TIM10 inh 13 and VATPase regulator 1.
`Cn1ccnc1CN1CCCCC1C(=O)Nc1ccc(Oc2cccnc2)cc1` (configuration not stated) gave V-ATPase pHluor -3, tim10-1 inh 3, NLRP3 yeast inh 7, tim23-1 inh 1, NALP1 inh 14 and TIM10 inh 5.
For CCOC(=O)c1ccc(NC(=O)COc2ccccc2CNCCc2ccccc2)cc1 the results were V-ATPase pHluor 14*, tim10-1 inh -3, NLRP3 yeast inh 17, tim23-1 inh 4, NALP1 inh -19, TIM10 inh 6 and VATPase regulator -1.
`CC(C)C(=O)Nc1cc(=O)[nH]c2ncnn12` gave V-ATPase pHluor 10*, tim10-1 inh 9, NLRP3 yeast inh 1, tim23-1 inh 3, NALP1 inh -7, TIM10 inh 1 and VATPase regulator 0.
